Source: PubChem BioAssay
Sampled rows, rich in hits. Any-hit rate of the full collection: about 19%.
HT1080 IDH1KD tx: qHTS for induction of synthetic lethality in tumor cells producing 2HG: qHTS for the HT-1080-IDH1KD cell line | HT-1080 IDH1 knockdown viability, ATP luminescence, 48 h | Potency, µM (series often up to 46.1 µM), without a hit: at the top dose activity, negative = toxicity, actives largely listed as cytotoxic | hit rate 2% among 360,000 | AID 686971, 2013;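 note: potency is the fitted concentration of half-maximal effect; 0% = DMSO wells and -100% = cell-free medium wells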
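Cytotoxicity counter-line: IDH1KD HT-1080, 48 h, CellTiter-Glo. Curves classed by r2, magnitude and activity.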
TDP1 cell noCPT: qHTS for Inhibitors of human tyrosyl-DNA phosphodiesterase 1 (TDP1): qHTS in cells in absence of CPT; DT40 Tdp1-/- hTDP1 cells, no CPT, ATP luminescence, 48 h; Potency, µM (highest dose often 46.2 µM), for inactives: top-dose activity change, negative = growth inhibition, most hits filed as inhibitors; hit rate 15% among 420,000; note: potency is the fitted concentration of half-maximal effect; nearly all actives have a fitted effect of over 55% in size
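Cells were dispensed at 400 per well, compounds added by pin tool, plates incubated ≥48 hr at 37 °C, then CellTiter-Glo added for 30 min at room temperature before luminescence reading. Line: DT40 Tdp1-/- complemented with hTDP1; camptothecin omitted.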
IL1B secr inh: qHTS for Inhibitors of Inflammasome Signaling: IL-1-beta AlphaLISA Primary Screen; THP-1 LPS/ATP IL-1B secretion, AlphaLISA, 16 h; hits give low values; activity change, % at 57.5 µM; hit rate 4.7% among 360,000; AID 743279, 2014; in the data active = activity change below about -50%; inconclusive = mostly about -30% to -49%
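Secreted IL-1B measured by AlphaLISA bead assay after 16 h compound exposure of THP-1 cells; compounds (final up to 57.5 uM) added 1 h before LPS (250 ng/mL) and ATP (1.25 mM) stimulation; lower signal means less secretion.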
HT1080-NT tox: qHTS for induction of synthetic lethality in tumor cells producing 2HG: qHTS for the HT-1080-NT fibrosarcoma cell line. AID 686970, 2013. hit rate 1.6% among 360,000. Potency, µM (top dose mostly 46.1 µM), inactives show at the highest dose activity, negative = less viability, hits mostly cytotoxic. HT-1080-NT fibrosarcoma viability, CellTiter-Glo ATP luminescence, 48 h;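 note: NT is the 2HG producing partner of a matched IDH1 knockdown line; potency is the fitted concentration of half-maximal effect; 0% = DMSO-treated cells and -100% = media-only wells without cells; nearly all actives have a fitted effect of over 55% in size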
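750 cells/well, RPMI + 5% FBS; 2 h settle, compound pin-transfer, 48 h at 37 degrees C. CellTiter-Glo 10 min RT, luminescence. Normalized to DMSO and media-only wells.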
DT40 TDP1 CPT: qHTS for Inhibitors of human tyrosyl-DNA phosphodiesterase 1 (TDP1): qHTS in cells in presence of CPT; chicken DT40 Tdp1-/-;hTDP1 cells + 20 nM CPT, ATP luminescence, 48 h; hit rate 12% among 420,000; Potency, µM (highest dose often 46.2 µM), for inactives: at the highest dose activity change, negative = growth inhibition, usual class: inhibitors; note: potency is the fitted concentration of half-maximal effect; nearly all actives have a fitted effect of over 55% in size
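Chicken DT40 Tdp1-/- cells complemented with human TDP1, 400 cells/well, exposed to compounds plus 20 nM camptothecin for at least 48 h at 37 C; viability read as ATP content by CellTiter-Glo luminescence.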
* marks the source's active call; other numbers are inactive results; i = inactive; u = inconclusive; x = no result shown; ! = repeats disagree; [ ] = another dose, or the depositor's remark. Unless noted, calls come from the whole dose curve; as a rule, active = well fitted curve in the direction sought with a large enough effect; inconclusive = small, poorly fitted or top-dose-only effect, or another doubt; inactive = no such curve, though single readings can be large; an effect the other way counts as inactive or inconclusive. Unless noted, % is set by controls: 0 for no effect and ±100 for the full control effect.

SMILES	HT1080 IDH1KD tx	TDP1 cell noCPT	IL1B secr inh	HT1080-NT tox	DT40 TDP1 CPT
CCc1ccc(NC(=O)C2CCN(S(=O)(=O)c3cccs3)CC2)cc1	-29%	u	-80*	u	u
CCn1nc(C)cc1-c1nnc(Sc2ncc([N+](=O)[O-])s2)n1C	21µM*	0.58µM*	-99*	10µM*	0.58µM*
Cc1ccccc1CNCCSc1nnnn1-c1ccccc1	x	-14%	x	x	-11%
CCOc1ccc(-c2cc(C(=O)NCCCN3CCN(CC)CC3)c3ccccc3n2)cc1	u	u	-71*	u	u
Cc1nn(-c2ccccc2)c(C)c1/C=N/NC(=O)c1cc(-c2cccc3ccccc23)n[nH]1	u	16µM*	-15	u	u
COc1ccc2[nH]c(=O)c(CN(CCc3ccccc3)Cc3nnnn3CC3CCCO3)cc2c1 (configuration not stated)	-7%[9.24 µM]	29µM*	-17	u	6.5µM*
Cc1ccccc1CNC(=O)C(=O)NCC1CCCN1S(=O)(=O)c1cccs1 (configuration not stated)	-5%	u	-4	-2%	u
Cc1ccc(CN2CCSc3ccc(C(=O)N4CCOCC4)cc32)cc1	-1%	-19%	-19	-1%	u
Cc1ccc(N(Cc2ccccc2)C(=O)c2ccc(F)cc2)cc1	-8%	u	-28	-17%	21µM*
COc1c(Cl)cc(-c2noc(C)c2C(=O)NC(C)C)cc1Cl	6%	5%	19	10%	8%
CCc1ccc(Nc2nnc(SCC(=O)c3c(N)n(C4CC4)c(=O)[nH]c3=O)s2)cc1	-21%	-19%	0	6%[9.24 µM]	-30%
CCOc1ccc(NC(=O)Cn2c(=O)n(Cc3ccc(C(=O)NCc4ccc5c(c4)OCO5)cc3)c(=O)c3ccccc32)cc1	x	-7%	x	x	-20%
Cc1cc(C)c2[nH]c(=O)c(CN(CC3CCCO3)C(=S)Nc3ccccc3)cc2c1 (configuration not stated)	11%	u	16	3%	u
Cc1cc(C(=O)NC2CC(C)(C)Cc3c2cnn3-c2ccccc2)n(C)n1 (configuration not stated)	-13%	u	17	1%	u
O=C(C=Cc1cccc(O)c1)c1ccccc1O	u	15µM*	-93*	u	u
CCc1nn2c(=O)cc(COC(=O)c3ccco3)nc2s1	x	-9%	x	x	-13%
CCOc1ccccc1Nc1nnc(SCC(=O)N(C)C2CCS(=O)(=O)C2)s1 (configuration not stated)	20%	u	-61*	17%	-21%
CC(=O)OC(C(=O)NC1CCCCC1)c1cccc(C)c1 (configuration not stated)	10%	-16%	-3	9%	2%
COc1ccccc1/C=C/C(=O)NC(=S)Nc1ccc(S(=O)(=O)N(C)c2ccccc2)cc1	17%	23µM*	-3	14%	u
O=C(O)C1CCCN(S(=O)(=O)c2ccc(Br)cc2)C1 (configuration not stated)	-4%	-6%	48	-6%	-22%
O=S1(=O)CC(N2CC=CC2)CN1Cc1cn(Cc2cccc(Cl)c2)nn1 (configuration not stated)	-29%	-5%	0	-19%	0%
CC1CC(C)CN(C(=O)COC(=O)Cc2ccc(Br)cc2)C1 (configuration not stated)	5%	-12%	9	19%	24%
COc1ccc(OCC(=O)N/N=C/c2ccc(OC)c(OC)c2C(=O)O)cc1	6%	-2%	-4	9%	-14%
CC(C)c1c(C(=O)NCCN2CCOCC2)cnn1-c1nccc(-c2cccs2)n1	x	u	x	x	-3%[9.04 µM]
O=C(CN1CCCCC1)Nc1nc(-c2ccc(F)c(F)c2)cs1	-18%	u	-10	-10%	u
SMILES	HT1080 IDH1KD tx	TDP1 cell noCPT	IL1B secr inh	HT1080-NT tox	DT40 TDP1 CPT
COc1ccc(C(C(=O)NC2CCCCC2)n2c(=O)c(-c3cc4ccccc4[nH]3)nc3ccccc32)cc1 (configuration not stated)	-16%	15µM*	27	-21%	u
O=C1CN(C(=O)CN2CCCC2)C(c2ccccc2)c2cc(Br)ccc2N1 (configuration not stated)	-5%	-13%	17	-4%	10%
COC(=O)C(C)SC1=N/C(=C/c2ccc(-n3cncn3)cc2)C(=O)N1 (configuration not stated)	1%	-12%	0	2%	u
Cc1ccc(Cn2c(O)c(N=NC(=S)Nc3ccccc3F)c3cc(S(=O)(=O)N4CCOCC4)ccc32)cc1	-12%	2.1µM*	-12	-12%	3.7µM*
O=C(/C=C/c1cn(-c2ccccc2)nc1-c1ccccc1)Nc1ccc(C(=O)O)cc1	23µM*	u	-2	u	u
CCOc1cc(N2CCOCC2)c(OCC)cc1NC(=O)COC(=O)c1ccccc1OC(F)F	10%	-22%	10	6%	u
C=CCN(C(=O)c1csnn1)C(C(=O)NC1CCCCC1)c1ccc(F)cc1 (configuration not stated)	-1%	-3%	12	2%	-1%
O=c1[nH]c(NCCO)c(N=Cc2ccccc2)c(=O)[nH]1	7%	u	12	u	u
O=C(NCC1CCCC(CNC(=O)N2CCc3ccccc32)C1)N1CCc2ccccc21 (configuration not stated)	20µM*	-27%	u	u	-25%
CC(C)(C)c1ccc(NC(=O)c2cc(C3CCCN(S(=O)(=O)c4cccc5cccnc45)C3)on2)cc1 (configuration not stated)	u	12µM*	39	-21%	23µM*
Cc1cc(/C=N\NC(=O)COc2cccc3cccnc23)c(C)n1-c1ccccc1	-9%	-20%	-4	4%	u
O=C(Nc1cccc(-c2nnc(-c3ccccc3)o2)c1)C1CC1	-12%	u	u	1%	u
CC[n+]1c(/C=C2/C=C(C)CC(C)(C)C2)sc2ccc(OC)cc21	u	1.2µM*	-112*	21µM*	2.3µM*
Cc1c(Cl)cccc1NC(CC(=O)c1ccccc1)C(=O)O (configuration not stated)	2%	u	-3	4%	15µM*
Cc1cc(C)c(NC(=O)CCCCCNC2CCCCC2)c(C)c1	1%	u	-11	2%	u
CC(=O)Nc1cccc(Nc2nc(-c3ccccc3F)nc3ccccc23)c1	u	u	-52*	-18%	u
COc1cc2ncc(S(=O)(=O)c3ccccc3)c(N3CCCC(C)C3)c2cc1OC (configuration not stated)	u	12µM*	-30	-25%	u
Cc1ccc(S(=O)(=O)N(CC(=O)c2ccc(Cl)cc2)C(=O)N2CCN(C)CC2)cc1	10%	4%	-2	0%	-8%
